# Source: PubChem BioAssay (EPA / NIEHS)
# Inconclusive results are not listed. The source made the active and inactive calls. Rule for the calls: active = hit-call score of the fitted dose curve at least 0.9, where 1 is the maximum; inconclusive = response in the unintended direction; inactive = score below 0.9.
# Experiment: CCTE_Harrill_HTTr_CellCount_MCF7: CCTE's Cell Proliferation Assessment for the High-Throughput Transcriptomics (HTTr) Platform, Harrill Lab (AID 2284012);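 note: intended direction is loss of nuclei count meaning fewer cells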
# Description: This is a cell-based assay that evaluates cell viability and cell growth using high content imaging to count the number of Hoechst-labeled nuclei that are present in an assay well in 384-well format.This is a cell-based assay that evaluates cell viability and cell growth in MCF-7 cells. This was part of a full screening experiment. High content imaging is used to count the number of Hoechst-labeled nuclei that are present in an assay well in 384-well format.The assay component endpoint CCTE_Harrill_HTTr_CellCount_MCF7 was analyzed with bidirectional fitting relation to DMSO as the negative control and baseline of activity. Using a type of viability reporter, loss-of-signal activity can be used to understand changes in cell count. To generalize the intended target to other relatable targets, this assay endpoint is annotated to cell cycle, where the subfamily is cell count.
# Chemicals were tested in MCF7 cells in an eight point dilution series with a six hour exposure duration.
row,Compound,outcome
1,NCC1(Cc2noc(=O)[nH]2)CCCCC1,inactive
2,Cc1cccc([N+](=O)[O-])c1C,inactive
3,CNC(=O)[C@H]1O[C@@H](n2cnc3c(NCc4cc(Cl)ccc4OCc4cc(C)no4)ncnc32)[C@H](O)[C@@H]1N,inactive
4,CN1CCCC1=O,inactive
5,NS(=O)(=O)c1cc2c(cc1Cl)NCNS2(=O)=O,inactive
6,C[C@]12C=CC(=O)C=C1CC[C@@H]1[C@@H]2C(=O)C[C@@]2(C)[C@H]1CC[C@]2(O)C(=O)CO,inactive
7,COCCOCCOC,inactive
8,Nc1ccc(S(=O)(=O)c2ccc(N)cc2)cc1,inactive
9,Cc1ccc(C(C)C)c(O)c1,inactive
10,NCCO,inactive
11,COc1ccc(C)cc1N,inactive
12,CCCCC(CC)COC(=O)CC(C(=O)OCC(CC)CCCC)S(=O)(=O)O (stereo not given),inactive
13,COc1cc(C=O)ccc1O,inactive
14,Cc1ccc(C)c(O)c1C,inactive
15,CN[C@H]1CC[C@@H](c2ccc(Cl)c(Cl)c2)c2ccc(S(N)(=O)=O)cc21,inactive
16,COC(=O)c1ccc(O)cc1,inactive
17,CC(C)c1ccc(C(=O)N=C(N)N)cc1S(C)(=O)=O,inactive
18,COc1cc(S(=O)(=O)O)c(C)cc1N=Nc1c(O)ccc2cc(S(=O)(=O)O)ccc12,inactive
19,Oc1ccc2c(c1)OC[C@@H](N1CCC(O)(c3ccc(F)cc3)CC1)[C@H]2O,inactive
20,Cc1nc(C)nc(N2C[C@@H](C)N(c3ccnc([C@@H](C)O)n3)[C@@H](C)C2)n1,inactive

row,Compound,outcome
1,CCCCCCCCCCCC(=O)OC,inactive
2,CC1=C(/C=C/C(C)=C/C=C/C(C)=C/CO)C(C)(C)CCC1,inactive
3,CCCc1cc(=O)[nH]c(=S)[nH]1,inactive
4,CCCCCCCCCCC,inactive
5,O=[N+]([O-])C(CO)(CO)CO,inactive
6,O=C(O)CCCCC(=O)O,inactive
7,Clc1cc(Cl)c(Cl)cc1Cl,inactive
8,CCNc1cccc(C)c1,inactive
9,C=CCc1ccc(O)c(OC)c1,inactive
10,CCCCCCCCCCCCCO,inactive
11,OC[C@@H](O)[C@@H](O)[C@H](O)[C@H](O)CO,inactive
12,CCCCc1ccc2c(n1)[C@@H](c1ccc(OC)cc1C[C@H](C)C(=O)O)[C@H](C(=O)O)[C@H]2c1ccc2c(c1)OCO2,inactive
13,CCOC(=O)CCC(=O)OCC,inactive
14,Cc1cccc(C)c1O,inactive
15,NC(=O)Cn1c(=O)cc(CCN2CCN(c3nccc4sccc34)CC2)c2ccc(F)cc21,inactive
16,O=C(N[C@@H](Cc1ccccc1)[C@@H](O)C(=O)N1C[C@@H](O)[C@@H](O)C1)c1cc2cc(Cl)ccc2[nH]1,inactive
17,C[Si]1(C)O[Si](C)(C)O[Si](C)(C)O[Si](C)(C)O1,inactive
18,CNCc1cc(F)ccc1Oc1ccc(Cl)c(Cl)c1,inactive
19,COc1cc(/C=C/C(=O)CC(=O)/C=C/c2ccc(O)c(OC)c2)ccc1O,inactive
20,O=c1[nH]cc(F)c(=O)[nH]1,inactive
